Source: PubChem
This is a sample that favours compounds with a hit; in the whole collection about 3.6% have one here.
Nrf2 ARE act = qHTS of Nrf2 Activators; AREc32 ARE-luciferase reporter (MCF7-derived line), luminescence, 24 h; AID 624171, 2012; Potency, µM (titrated, usually from 46.1 µM), for the others: at the highest dose activation, actives largely listed as activators; hit rate 0.31% among 410,000; note: % of control where 0% means no effect; nearly all actives have a fitted effect of over 65% in size
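For detection, Steady-Glo was added and plates sat 30 min at RT; before that, AREc32_Fluc cells grown overnight in OPTI-MEM/5% FBS had been treated with 23 nL compound for 24 hr at 37 deg C.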
Nrf2 block = Nrf2 qHTS screen for inhibitors. Potency, µM (top dose mostly 46 µM), for the others: at the highest dose activity change, negative = inhibition, most hits filed as inhibitors. A549 ARE-Fluc reporter, luciferase luminescence, 18-24 h. hit rate 2.1% among 360,000; note: % is set by controls: 0 for no effect and ±100 for the full control effect; nearly all actives have a fitted effect of over 60% in size
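Two sequential reads on A549 ARE_Fluc cells exposed to compound for 18-24 h: a CellTiter-Fluor fluorescence read for viability, then a luciferase luminescence read for Nrf2/ARE activity.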
A549 viability = Nrf2 qHTS screen for inhibitors: counterscreen for cytotoxicity. Potency, µM (titrated, usually from 46 µM), inactives show top-dose activity change, negative = cytotoxicity, most hits filed as inhibitors. hit rate 0.16% among 390,000. AID 504648, 2011. A549 ARE-Fluc cells, CellTiter-Fluor viability, 18-24 h; note: % is set by controls: 0 for no effect and ±100 for the full control effect
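A549 ARE-Fluc cells in 5% FBS OPTI-MEM, 5000 cells/well, rested 2 h then exposed to compounds in concentration-response for 18-24 h at 37 °C. Viability by CellTiter-Fluor fluorescence (Ex 405/Em 525) after 30 min; luciferase luminescence (BugLite, 15 min, RT) read afterwards.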
TGFb inhibitor = qHTS for Inhibitors of TGF-b; HepG2 CAGA-GFP TGF-b/SMAD3 reporter, GFP fluorescence, 18 h; TGF-beta stimulated, 500 pg/mL final; Potency, µM (top dose mostly 46.1 µM), inactives show at the highest dose activity, negative = inhibition, usual class: inhibitors; hit rate 1.2% among 410,000; note: % is set by controls: 0 for no effect and ±100 for the full control effect; nearly all actives have a fitted effect of over 65% in size
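TGF-beta reporter screen: HEPG2 CAGA-GFP, 1% FBS, 500 pg/mL TGF-beta final, 18 h; per-cell GFP summed per well; curves fitted and categorized by class.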
HepG2 tox = qHTS for Inhibitors of TGF-b: Cytotox Counterscreen. hit rate 0.76% among 410,000. AID 588856, 2011. HepG2 CAGA-GFP viability, ATP luminescence, 18 h. Potency, µM (titrated, usually from 46.1 µM), for the others: top-dose activity change, negative = cytotoxicity, actives largely listed as cytotoxic
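CellTiter-Glo luminescence gave cytotoxicity after 18 hours at 37 degrees C. The cells were HepG2 CAGA-GFP in 1% FBS DMEM, stimulated with 500 pg/mL TGF-beta after compound addition. %Activity was normalised to no-cell wells (complete cell-killing) and DMSO (no toxicity), and curves were fitted and classified.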
Starred values were filed as active, the others as inactive; ? = inconclusive; / = no result given; [ ] = another dose, or the depositor's remark. Calls come from the whole dose curve; as a rule, active = well fitted curve in the direction sought with a large enough effect; inconclusive = small, poorly fitted or top-dose-only effect, or another doubt; inactive = no such curve, though single readings can be large; an effect the other way counts as inactive or inconclusive. Potency is the fitted concentration of half-maximal effect.

SMILES	Nrf2 ARE act	Nrf2 block	A549 viability	TGFb inhibitor	HepG2 tox
O=S1(=O)C=C(SCc2cccc(Cl)c2)Nc2ccccc21	-1%	21µM*	0%	-14%	2%
CCOC(=O)c1cnc2ccc(OC)cc2c1NCc1ccccc1	5%	-13%	-8%	8%	2%
O=C(CCS(=O)(=O)c1ccccc1)N(Cc1cccnc1)c1nc2c(Cl)cccc2s1	2%	7%	-3%	4µM*	0%
CSCCC(NC(=O)c1cccc(S(=O)(=O)N2CCOCC2)c1)c1nc2ccccc2[nH]1 (centres undefined)	0%	-7%	6%	-7%	-6%
Cc1ccc(Nc2nc(N)nc(CSc3nc4ccccc4s3)n2)cc1	-1%	?	?	13µM*	-63%
Clc1ccsc1-c1ccnc(-n2cccc2)n1	10µM*	?	8%	-5%	-6%
C=CCN(c1ccc(F)cc1)S(=O)(=O)c1cc(C(=O)NC2CCC(O)CC2)ccc1Cl (centres undefined)	-1%	16µM*	8%	-21%	-20%
O=C(/C=C/c1ccccc1)Nc1nc(-c2ccncc2)cs1	7%	13µM*	?	-3%	6%
c1ccc(-c2noc(CSc3nnc(Cc4cccs4)n3-c3ccccc3)n2)cc1	4%	?	-14%	?	-5%
O=C(CNC(=O)OCc1ccccc1)NCC(=O)N1CCCC1C(=O)OCc1ccccc1 (centres undefined)	0%	-20%	4%	?	11µM*
Cc1ccc(S(=O)(=O)N(C)c2ccc(C(=O)Nc3cccc(C)n3)cc2)cc1	0%	?	-8%	-8%	10%
Cc1ccc(C)c(Oc2cc(NC(=O)CCCn3nc(C)c([N+](=O)[O-])c3C)cc([N+](=O)[O-])c2)c1	3%	23µM*	?	-97%	-37%
O=C(Cn1c(NCCO)nc2ccccc21)Nc1cccc(S(=O)(=O)N2CCCC2)c1	0%	?	-3%	6%	-29%
COc1ccc(Cl)cc1-c1nc(-c2ccncc2)no1	6.3µM*	?	0%	-6%	-24%
Cc1c(C(=O)OC2CCCCCC2)[nH]c2c1C(=O)CC(c1ccccc1)C2 (centres undefined)	-1%	-6%	2%	0%	3%
Cc1ccc(CNc2ncnc3ccc(-c4ccoc4C)cc23)o1	3%	/	/	16µM*	-54%
COc1ccc(CNCCCn2cnc(C(=O)Nc3ccc(C)c(C)c3)n2)cc1	3%	4%	0%	18%	-16%
CCC(=O)NC(c1ccccc1OC)c1ccc2cccnc2c1O (centres undefined)	5%	?	-8%	2.5µM*	3.5µM*
COc1ccc(C(=O)c2oc3nc(C)cc(C)c3c2N)cc1	4%	14%	-6%	-5%	-2%
CC(=O)[C@H]1CC[C@H]2[C@@H]3CCC4=CC(=O)CC[C@]4(C)[C@H]3[C@H](O)C[C@]12C	-1%	2%	0%	24%	-11%
CN(C)c1cccc(C(=O)OC(C(=O)Nc2ccc([N+](=O)[O-])cc2Br)c2ccccc2)c1 (centres undefined)	-1%	-13%	-8%	10%	28%
CCC(=O)c1ccc(OCC(=O)OCC(=O)Nc2cccc(S(=O)(=O)N3CCCC3)c2)cc1	0%	?	0%	-6%	-65%
N#C/C(=C/c1ccc(N2CCCCC2)o1)c1cccc(F)c1	14µM*	?	-17%	75%	-22%
CCOC(=O)c1ccccc1NC(=O)CSc1ncc(C(=O)OCC)c(N)n1	0%	-26%	-2%	4%	-9%
Cc1c(C(=O)N/N=C/c2ccc(Cl)cc2)[nH]c2ccc(Cl)cc12	-1%	?	-14%	2µM*	10µM*
SMILES	Nrf2 ARE act	Nrf2 block	A549 viability	TGFb inhibitor	HepG2 tox
O=C(CNC(=O)c1cccc(OC(F)F)c1)Nc1ccc(Cl)cc1	0%	26µM*	-8%	5%	8%
CN(C(=O)CSc1nnc(-c2ccccc2F)o1)c1ccccc1	4%	?	4%	-9%	-2%
O=C1CC(c2ccco2)CC(O)=C1C=Nc1cc(Cl)ccc1Cl (centres undefined)	3%	-13%	-7%	1%	4%
Cn1c(=O)oc2cc(S(=O)(=O)N3CCC(C(=O)N4CCN(c5ccc(Cl)cc5)CC4)CC3)ccc21	0%	18µM*	3%	-27%	-7%
Cc1ccc(C(=O)Nc2nc(-c3nnn(-c4cccc(C(F)(F)F)c4)c3C)ns2)cc1	5%	17%	4%	3%	-22%
O=C1C=C(Nc2cccc3cccnc23)c2ccccc2C1=O	10%	?	?	5µM*	3.5µM*
O=S(=O)(Nc1ccc(Br)cc1)c1cccc2cccnc12	5%	?	-5%	0%	-21%
CCc1nnc(NS(=O)(=O)c2ccc(NC(=O)c3ccc([N+](=O)[O-])s3)cc2)s1	14µM*	/	/	?	-32%
COc1ccc(C(C)(C)C)cc1NC(=O)CCc1c(C)noc1C	0%	-22%	2%	-5%	1%
O=C1CSC(c2cccnc2)N1Cc1ccc(Cl)c(Cl)c1 (centres undefined)	-1%	-26%	-19%	-12%	-4%
CCN(c1ccccc1)S(=O)(=O)c1ccc2[nH]cc(C(=O)NC3CCCCC3)c(=O)c2c1	-1%	/	0%	7.9µM*	-101%
CC(=O)c1cccc(NC(=O)COC(=O)c2ccc(S(C)(=O)=O)c([N+](=O)[O-])c2)c1	9%	-3%	1%	10µM*	-105%
Cc1ccccc1OCc1nc(-c2ccc(NC(=O)c3ccc4c(c3)OCO4)cc2)no1	6%	?	?	?	20µM*
COc1ccc(-c2nc3cc(NC(=O)Cc4ccc(Cl)cc4)ccc3o2)cc1OC	0%	23µM*	?	?	0%
CCN(C(=O)CSc1nc(C)c(C)c(C)n1)C1CCS(=O)(=O)C1 (centres undefined)	1%	-11%	7%	3%	-52%
Cc1cccc(C)c1NC(=O)NS(=O)(=O)c1ccccc1	0%	/	/	-10%	5%
COc1ccc2cc(C(=O)N3CCN(C)CC3)[nH]c2c1	0%	?	4%	-11%	-9%
O=C(Cn1ccc2cc(S(=O)(=O)N3CCCCCC3)ccc21)NCCc1ccc(Cl)cc1	6%	26µM*	-2%	-29%	-20%
O=C(CCc1ccccc1O)N/N=C/c1ccc(Sc2cccc3cccnc23)o1	5%	?	?	14µM*	-59%
Cc1ccccc1NC(=S)NC1(C)CCS(=O)(=O)C1 (centres undefined)	0%	-5%	1%	-6%	-17%
COc1cc2c(cc1NC(=O)Nc1ccccc1)oc1ccccc12	3%	?	?	?	7.1µM*
